Here are results for 31 compounds from ChEMBL document CHEMBL4513141, “CO-ADD screening of NIH (USA) - Clinical Collection” (2021).

In assay [1] the test system is Staphylococcus aureus. Particulars: Concentration 20 uM; ASSAY_TEST Inhibition of Bacterial Growth; detection method Absorption (OD600); MEDIA CAMHB; plate type 384well; NBS; CORNING #3640; time 18 hr.
Assay [2] has as its system Escherichia coli. To be noted: Concentration 20 uM; ASSAY_TEST Inhibition of Bacterial Growth; detection method Absorption (OD600); MEDIA CAMHB; plate type 384well; NBS; CORNING #3640; time 18 hr.

One may read the Inhibition as the change of the read-out against control, counted positive when it falls.

Entries with a potency or affinity are not part of this list.

Turning to `COc1ccc(Cl)cc1C(=O)NCCc1ccc(S(=O)(=O)NC(=O)NC2CCCCC2)cc1` [GLYBURIDE], the Inhibition in assay [1] is given as -3.01%; in assay [2], -12.57%.
On the same counts, the results for `Nc1ccn([C@@H]2CS[C@H](CO)O2)c(=O)n1` [LAMIVUDINE] are 9.88% and 8.04%.
For the compound `CCN1CCCC1CNC(=O)c1cc(S(=O)(=O)CC)c(N)cc1OC` (configuration not stated) [AMISULPRIDE], the results for the Inhibition in assay [1] and in assay [2] were 15.04% and -7.41%, respectively.
With `Cl.O=C1c2c(O)ccc(O)c2C(=O)c2c(NCCNCCO)ccc(NCCNCCO)c21`, the values for the Inhibition in assay [1] and in assay [2] were -9.15% and 4.04%, respectively.
The corresponding values for `CS(=O)(=O)OCCCCOS(C)(=O)=O` [BUSULFAN] are 14.7% and 10.16%.
As to `CC(=O)Nc1ccc(CC(=O)O)cc1` [ACTARIT], the Inhibition in assay [1] is -0.71%; in assay [2], 3.54%.
For the compound `CCCCC(=O)O[C@H]1CC[C@H]2[C@@H]3CCc4cc(O)ccc4[C@H]3CC[C@]12C` [ESTRADIOL VALERATE], the Inhibition in assay [1] was determined as 3.82%; in assay [2], 3.72%.
As to `COc1cc(C)c(/C=C/C(C)=C/C=C/C(C)=C/C(=O)O)c(C)c1C` [ACITRETIN], the values for the Inhibition in assay [1] and in assay [2] were -32.23% and 4.27%, respectively.
The corresponding values for `CC(C(=O)[O-])c1ccc(CC2CCCC2=O)cc1.[Na+]` (configuration not stated) [LOXOPROFEN SODIUM] are 9.06% and -0.84%.
Consider `Nc1ccc(O)c(C(=O)O)c1` [MESALAMINE], for which the Inhibition in assay [1] was -19.58%; in assay [2] it was 3.21%.
The corresponding values for `Oc1ccc(/C=C/c2cc(O)cc(O)c2)cc1` [RESVERATROL] are 19.49% and 1.45%.
On to `COc1ccc2cc(CCC(C)=O)ccc2c1` [NABUMETONE], for which the Inhibition in assay [1] was 14%; in assay [2], 3.66%.
`O=C1c2c(O)cc(O)cc2O[C@H](c2ccc(O)c(O)c2)[C@H]1O` [(+)-TAXIFOLIN]: the values for the Inhibition in assay [1] and in assay [2] were 8.9% and -0.85%, respectively.
With `COc1cc([C@@H]2c3cc4c(cc3[C@@H](O[C@@H]3O[C@@H]5CO[C@@H](C)O[C@H]5[C@H](O)[C@H]3O)[C@H]3COC(=O)[C@H]23)OCO4)cc(OC)c1O` [ETOPOSIDE], the figures for the Inhibition in assay [1] and in assay [2] were 14.84% and -0.07%, respectively.
As to `Cc1cccc(C)c1NC(=O)C(C)N` (configuration not stated) [TOCAINIDE], the Inhibition in assay [1] is 2.4%; in assay [2] it was 3.98%.
On the same counts, the results for `Cl.O=C1[C@H]2CCCC[C@H]2C(=O)N1CCCCN1CCN(c2nsc3ccccc23)CC1` are 14.1% and 0.37%.
As for `OCCN1CCN(CCCN2c3ccccc3Sc3ccc(Cl)cc32)CC1` [PERPHENAZINE], the Inhibition in assay [1] worked out at 23.21%; in assay [2], 4.38%.
As for `N[C@@H]1CONC1=O` [CYCLOSERINE], the Inhibition in assay [1] turned out to be 14.71%; in assay [2], 1.47%.
On the same counts, the results for `O=C(NCCN1CCOCC1)c1ccc(Cl)cc1` [MOCLOBEMIDE] are 3.95% and 0.74%.
With `CCN(Cc1ccncc1)C(=O)C(CO)c1ccccc1` (configuration not stated) [TROPICAMIDE], the Inhibition in assay [1] is 7.97%; in assay [2], 5.49%.
Take `CCCC1O[C@@H]2C[C@H]3[C@@H]4CCC5=CC(=O)C=C[C@]5(C)[C@H]4[C@@H](O)C[C@]3(C)[C@]2(C(=O)CO)O1` (some centres not stated) [BUDESONIDE]: the Inhibition in assay [1] was 6.99%; in assay [2] it was -1.42%.
With `CNC(=C[N+](=O)[O-])NCCSCc1ccc(CN(C)C)o1.Cl` [RANITIDINE HYDROCHLORIDE], the figures for the Inhibition in assay [1] and in assay [2] were -17.46% and 4.52%, respectively.
`CC(N)C12CC3CC(CC(C3)C1)C2.Cl` (configuration not stated) [RIMANTADINE HYDROCHLORIDE]: the Inhibition is given as 6.08% in assay [1] and -3.07% in assay [2].
The corresponding values for `Nc1c2c(nc3c1CCC3)CCCC2` [IPIDACRINE] are 16.52% and 5.57%.
For the compound `CS(=O)(=O)O.Cc1ccc(NC(=O)c2ccc(CN3CCN(C)CC3)cc2)cc1Nc1nccc(-c2cccnc2)n1` [IMATINIB MESYLATE], the values for the Inhibition in assay [1] and in assay [2] were 11.51% and 2.87%, respectively.
Take `CCC1=C[C@H]2CN(C1)Cc1c([nH]c3ccccc13)[C@@](C(=O)OC)(c1cc3c(cc1OC)N(C)[C@H]1[C@@](O)(C(=O)OC)[C@H](OC(C)=O)[C@]4(CC)C=CCN5CC[C@]31[C@@H]54)C2.O=C(O)C(O)C(O)C(=O)O.O=C(O)C(O)C(O)C(=O)O`: the Inhibition is given as 13.36% in assay [1] and 2.61% in assay [2].
In the case of `C/C=C1/[C@H]2C=C(C)C[C@]1(N)c1ccc(O)nc1C2`, the Inhibition is listed as 13.84% in assay [1] and -0.02% in assay [2].
In the case of `Cc1nc(=O)c2cc(CN(C)c3ccc(C(=O)N[C@@H](CCC(=O)O)C(=O)O)s3)ccc2[nH]1` [RALTITREXED], the Inhibition in assay [1] stood at 9.09%; in assay [2], 2.78%.
Regarding `CNNCc1ccc(C(=O)NC(C)C)cc1.Cl` [PROCARBAZINE HYDROCHLORIDE], the Inhibition is recorded as 12.92% in assay [1] and -2.72% in assay [2].
On the same counts, the results for `O=c1[nH]c(=O)n(C2CCCO2)cc1F` (configuration not stated) [TEGAFUR] are 17.75% and 8.41%.
The corresponding values for `C[C@]12C=CC(=O)C=C1CC[C@@H]1[C@@H]2[C@@H](O)C[C@@]2(C)[C@H]1CC[C@]2(O)C(=O)CO` [PREDNISOLONE] are 7.56% and 7.41%.
